Screening data deposited in PubChem BioAssay by National Center for Advancing Translational Sciences (NCATS).
DT40 TDP1 no CPT = qHTS for Inhibitors of human tyrosyl-DNA phosphodiesterase 1 (TDP1): qHTS in cells in absence of CPT. DT40 Tdp1-/- hTDP1 cells, no CPT, ATP luminescence, 48 h. actives 15% (n = 420,000). Potency, µM (top dose mostly 46.2 µM), for inactives: at the top dose activity change, negative = growth inhibition, most hits filed as inhibitors; note: potency is the fitted concentration of half-maximal effect; nearly all actives have a fitted effect of over 55% in size
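Readout: luminescence from CellTiter-Glo after 30 min in the dark at RT. Cells: DT40 Tdp1-/- with stable hTDP1, 400/well. Exposure: compounds alone, ≥48 hr, 37 °C.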
HT1080 IDH1KD tx = toxicity to HT-1080 IDH1 knockdown cells (counter line). HT-1080 IDH1 knockdown viability, ATP luminescence, 48 h. Potency, µM (series often up to 46.1 µM), for inactives: at the highest dose activity, negative = toxicity, usual class: cytotoxic. actives 2% (n = 360,000);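 note: potency is the fitted concentration of half-maximal effect; 0% = DMSO wells and -100% = cell-free medium wells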
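Viability of IDH1-knockdown HT-1080 fibrosarcoma cells was assessed by CellTiter-Glo after 48 h at 37 °C with titrated compound; concentration-effect curves were classified by fit quality and response size.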
uPA surface inh = cell surface uPA generation inhibition; cell surface uPA generation assay, qHTS; Potency, µM (doses to about 38.3 µM), without a hit: at the highest dose activity change, negative = inhibition, usual class: inhibitors; actives 0.31% (n = 330,000); active = well fitted inhibition curve with a large enough effect; inconclusive = small, poorly fitted or top-dose-only effect; inactive = no such curve, though single readings can be large or run the other way; tested in mouse RAW 264.7 cells; note: potency is the fitted concentration of half-maximal effect; nearly all actives have a fitted effect of over 55% in size
HT1080NT lethal = kills 2HG-producing HT-1080-NT fibrosarcoma cells | HT-1080-NT fibrosarcoma viability, CellTiter-Glo ATP luminescence, 48 h | Potency, µM (titrated, usually from 46.1 µM), without a hit: at the highest dose activity, negative = less viability, most hits filed as cytotoxic | actives 1.6% (n = 360,000) | AID 686970;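 note: NT is the 2HG producing partner of a matched IDH1 knockdown line; potency is the fitted concentration of half-maximal effect; 0% = DMSO-treated cells and -100% = media-only wells without cells; nearly all actives have a fitted effect of over 55% in size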
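Toxicity toward the 2HG-producing NT line was scored as %Activity, normalised to DMSO and no-cell wells, from CellTiter-Glo luminescence after 48 hours' treatment.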
DT40 TDP1 CPT = growth inhibition of DT40 Tdp1-/-;hTDP1 cells with camptothecin (screen for TDP1 inhibitors); chicken DT40 Tdp1-/-;hTDP1 cells + 20 nM CPT, ATP luminescence, 48 h; Potency, µM (series often up to 46.2 µM), for inactives: top-dose activity change, negative = growth inhibition, actives largely listed as inhibitors; actives 12% (n = 420,000); AID 686979; note: potency is the fitted concentration of half-maximal effect; nearly all actives have a fitted effect of over 55% in size
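Chicken DT40 Tdp1-/- cells complemented with human TDP1, 400 cells/well, exposed to compounds plus 20 nM camptothecin for at least 48 h at 37 C; viability read as ATP content by CellTiter-Glo luminescence.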
IL-1B inflam inh = inhibitors of inflammasome signaling (IL-1 beta secretion). AID 743279. actives 4.7% (n = 360,000). activity change, % at 57.5 µM. THP-1 LPS/ATP IL-1B secretion, AlphaLISA, 16 h; active compounds read low; in the data active = activity change below about -50%; inconclusive = mostly about -30% to -49%
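Secreted IL-1B measured by AlphaLISA bead assay after 16 h compound exposure of THP-1 cells; compounds (final up to 57.5 uM) added 1 h before LPS (250 ng/mL) and ATP (1.25 mM) stimulation; lower signal means less secretion.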
* marks the source's active call; other numbers are inactive results; ? = inconclusive; nt = no result given; ! = a repeat was not active. Shown are actives, neighbours in structure and some others; about 19% of the full set was active somewhere. Unless noted, calls come from the whole dose curve; as a rule, active = well fitted curve in the direction sought with a large enough effect; inconclusive = small, poorly fitted or top-dose-only effect, or another doubt; inactive = no such curve, though single readings can be large; an effect the other way counts as inactive or inconclusive. Unless noted, % is set by controls: 0 for no effect and ±100 for the full control effect.

SMILES	DT40 TDP1 no CPT	HT1080 IDH1KD tx	uPA surface inh	HT1080NT lethal	DT40 TDP1 CPT	IL-1B inflam inh
C=C(C)CN1CCN(S(=O)(=O)c2ccc(C)c(N(C)S(=O)(=O)c3ccc(C)cc3)c2C)CC1	10.3µM*	-0.4%	-4.4%	-2.6%	23.1µM*	-1.1
COc1ccc(-c2[nH]c(-c3ccc(OC)c(OC)c3)nc2SCC(=O)Nc2ccccc2)cc1	?	nt	nt	nt	16.4µM*	nt
O=C1C=C(c2ccccc2)C[C@@H](c2ccc3c(c2)OCO3)C1	-25.0%	6.2%	3.3%	5.1%	-15.4%	-22.8
COc1ccc(-n2nc3c(N4CCC(C(=O)NC5CCCCC5)CC4)nnc(C)c3c2C)cc1	14.6µM*!	-2.0%	-10.5%	-0.8%	13µM*!	24.9
CCCCN1C(=O)/C(=C/C=C2/CC(C)(C)CN2C)SC1=S	?	-7.4%	2.0%	-3.0%	?	-58.9*
O=C(COc1ccccc1[N+](=O)[O-])N1CCN(c2ccccn2)CC1	11.5%	1.9%	-1.0%	12.1%	30.9%	-5.0
CCCn1c(CCC(=O)Nc2cccc(C)c2C)nc2cccnc21	?	nt	nt	nt	-29.5%	nt
CCC(=O)Nc1ccc2c(c1)ncn2-c1ccc(C)cc1	-21.0%	0.0%	-1.9%	7.7%	-2.4%	-24.6
CC(C)c1ccc(OCC(=O)Nc2ccc(S(=O)(=O)Nc3ncccn3)cc2)cc1	-2.1%	nt	nt	nt	5.6%	nt
Cc1ccccc1NC(=O)c1c(C)oc2ccc(O)c(CN(C)Cc3ccccc3)c12	6.51µM*	nt	nt	nt	8.2µM*	nt
CCOC(=O)c1c(CN2CCOCC2)n(-c2ccccc2)c2cc(Br)c(OC)cc12	20.6µM*	?	1.2%	-17.1%	16.4µM*	44.2
COc1ccc(NC(=O)CN(C)C(=O)c2cc(-c3ccc(Cl)cc3)nc3ccccc23)cc1	20.6µM*	-22.0%	-1.9%	-17.8%	?	-6.5
CCc1cccc(CC)c1NS(=O)(=O)c1ccc2c(c1)CCN2C(=O)C1CC1	-27.9%	nt	nt	nt	?	nt
CCCCCCCCCCCCCCCCCC(=O)[O][Al]	-6.8%	nt	nt	nt	0.2%	nt
O=[N+]([O-])c1ccc(Cl)c(/C=N/n2c(COc3ccccc3)n[nH]c2=S)c1	20.6µM*	-10.6%	?	?	18.4µM*	-8.3
COCCNS(=O)(=O)c1ccc2c3c(cccc13)C(=O)N2C	-21.1%	1.9%	-4.3%	3.3%	-10.4%	-8.6
Cc1ccc(NC(=O)CSc2nnc(N)s2)c(C)c1	1.2%	nt	nt	nt	-3.3%	nt
O=c1cc(-c2ccccc2)n2c(SCc3ccc(F)cc3)nnc2[nH]1	9.0%	nt	nt	nt	14.5%	nt
COc1ccc(C(=O)N2CCC3(CCCN(c4ccncc4)C3)CC2)cc1	18.4µM*	nt	nt	nt	?	nt
COc1ccc(O)c(C(=O)c2cc(C#N)c(=O)n(CC3CCCO3)c2)c1 (stereo not drawn)	?	-0.1%	-3.3%	-5.5%	?	0.3
CCc1c(C)c(C#N)c2[nH]c3ccccc3n2c1=S	11.6µM*	?	-1.1%	?	11.6µM*	nt
Cc1cccc(N2CCN(C(=O)Cn3ncc4c3-c3cc(C)ccc3OC4)CC2C)c1 (stereo not drawn)	23.1µM*	nt	nt	nt	23.1µM*	nt
CCc1nn2c(=O)cc(COC(=O)c3ccccc3)nc2s1	-2.0%	nt	nt	nt	-15.1%	nt
COc1ccc(Nc2nc(N3CCCC3)nc(N3CCCC3)n2)c(OC)c1	?	-0.4%	nt	1.3%	?	-22.1
O=C(/C=C/c1ccc([N+](=O)[O-])s1)N1CCCC1	10.3µM*	-18.7%	11.2µM*	?	20.6µM*	7.3
Cc1cc(NC(=O)CCc2nc3cccnc3n2Cc2cccs2)ccc1Br	20.6µM*	nt	nt	nt	16.4µM*	nt
